# Laboratory results taken from PubChem BioAssay (NCATS).
# Inconclusive results are not listed. Where a call stands in place of a potency, no number is given. Calls of active or inactive are those of the source. The call rests on the fitted dose curve; in most records, active means well fitted inhibition curve with a large enough effect; inconclusive means small, poorly fitted or top-dose-only effect; inactive means flat fitted curve, though single readings scatter.
# Key:
# Assay in all cases: qHTS profiling for inhibitors of Plasmodium falciparum proliferation (AID 504749); further: nearly all actives have a fitted effect of over 60% in size
# Settings in all cases: P. falciparum in erythrocytes, SYBR Green DNA, 72 h; series mostly up to 28.7 µM
# CP201 = test system: CP201
# How it was run: (§1)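 Three-day growth assay of blood-stage parasites in erythrocytes (0.3% parasitemia, 2.5% hematocrit) at 37 C, 5% CO2, quantified by SYBR Green DNA staining after overnight detergent lysis.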
# CP211 = test system: CP211
# How it was run: as §1
# CP215 = test system: CP215
# How it was run: as §1
# CP217 = test system: CP217
# How it was run: as §1
# CP237 = test system: CP237
# How it was run: as §1
# CP238 = test system: CP238
# How it was run: as §1
# CP247 = test system: CP247
# How it was run: as §1
# CP250 = test system: CP250
# How it was run: as §1
# CP252 = test system: CP252
# How it was run: as §1
# CP256 = test system: CP256
# How it was run: as §1
# CP260 = test system: CP260
# How it was run: as §1
# CP262 = test system: CP262
# How it was run: as §1
# CP265 = test system: CP265
# How it was run: as §1
# CP266 = test system: CP266
# How it was run: as §1
# CP268 = test system: CP268
# How it was run: as §1
# CP269 = test system: CP269
# How it was run: as §1
# CP286 = test system: CP286
# How it was run: as §1
# CP291 = test system: CP291
# How it was run: as §1
# CP297 = test system: CP297
# How it was run: as §1
# CP203 = test system: CP203
# How it was run: as §1
# Potency means the concentration at half of the fitted maximal effect.
SMILES,Potency (CP201),Potency (CP211),Potency (CP215),Potency (CP217),Potency (CP237),Potency (CP238),Potency (CP247),Potency (CP250),Potency (CP252),Potency (CP256),Potency (CP260),Potency (CP262),Potency (CP265),Potency (CP266),Potency (CP268),Potency (CP269),Potency (CP286),Potency (CP291),Potency (CP297),Potency (CP203)
CC(=O)[C@H]1CC[C@H]2[C@@H]3CC[C@H]4C[C@H](O)CC[C@]4(C)[C@H]3C(=O)C[C@]12C,inactive,inactive,inactive,inactive,inactive,inactive,inactive,inactive,inactive,inactive,inactive,inactive,inactive,inactive,inactive,inactive,inactive,inactive,inactive,
C#CCOC(C(=O)OCCN(C)C)(c1ccccc1)c1ccccc1,inactive,inactive,inactive,inactive,inactive,inactive,inactive,inactive,inactive,inactive,inactive,inactive,inactive,inactive,inactive,inactive,inactive,inactive,inactive,inactive
Cn1c(CCCC(=O)O)nc2cc(N(CCCl)CCCl)ccc21,inactive,inactive,inactive,inactive,inactive,inactive,inactive,inactive,inactive,inactive,inactive,inactive,inactive,inactive,inactive,inactive,inactive,inactive,inactive,
CC(C)(C)CC(C)(C)c1ccc(O)cc1,inactive,inactive,inactive,inactive,inactive,inactive,11.2 µM (active),inactive,inactive,inactive,inactive,inactive,inactive,inactive,inactive,inactive,inactive,inactive,inactive,
NCC1(CC(=O)O)CCCCC1,inactive,inactive,inactive,inactive,inactive,inactive,inactive,inactive,inactive,inactive,inactive,inactive,inactive,inactive,inactive,inactive,inactive,inactive,inactive,
NCC(O)c1ccc(O)cc1 (stereo not given),inactive,inactive,inactive,inactive,inactive,inactive,inactive,inactive,inactive,inactive,inactive,inactive,inactive,,inactive,inactive,inactive,inactive,inactive,inactive
Cc1ccc(S(=O)(=O)N[C@@H](CCCCN)C(=O)CCl)cc1,inactive,inactive,inactive,,,,5.62 µM (active),7.94 µM (active),,7.94 µM (active),,,,inactive,inactive,inactive,,,inactive,
CN(C)CCc1ccc(O)cc1,inactive,inactive,inactive,inactive,inactive,inactive,inactive,inactive,inactive,inactive,inactive,inactive,inactive,,inactive,inactive,inactive,inactive,inactive,
Clc1cccc(N2CCNCC2)c1,inactive,,inactive,inactive,,inactive,inactive,inactive,inactive,inactive,inactive,inactive,inactive,inactive,inactive,inactive,inactive,inactive,,
CC[N+](CC)(CC)CC,inactive,inactive,,inactive,inactive,inactive,inactive,inactive,inactive,inactive,inactive,inactive,inactive,inactive,inactive,inactive,inactive,inactive,inactive,
C=C1CC[C@@]2(O)[C@H]3Cc4ccc(O)c5c4[C@@]2(CCN3CC2CC2)[C@H]1O5,inactive,inactive,inactive,inactive,,inactive,inactive,inactive,inactive,inactive,,inactive,inactive,inactive,inactive,inactive,inactive,inactive,inactive,
CN1C[C@H](CNC(=O)OCc2ccccc2)C[C@@H]2c3cccc4c3c(cn4C)C[C@H]21,,9.53 µM (active),,7.94 µM (active),8.91 µM (active),11.2 µM (active),,,10 µM (active),6.31 µM (active),11.2 µM (active),6.75 µM (active),5.62 µM (active),,,,8.91 µM (active),,,
O=[N+]([O-])c1cc([As](=O)(O)O)ccc1O,,,,3.16 µM (active),3.16 µM (active),,,3.16 µM (active),3.16 µM (active),,3.16 µM (active),,,,,,,5.1 µM (active),,
c1ccc(C2CC2)c(OCC2=NCCN2)c1,inactive,inactive,inactive,inactive,,inactive,,inactive,inactive,inactive,inactive,,inactive,inactive,inactive,inactive,inactive,inactive,inactive,
N#CC(C#N)=Cc1ccc(O)c(O)c1,inactive,inactive,,inactive,inactive,inactive,inactive,,inactive,,inactive,inactive,inactive,inactive,inactive,inactive,inactive,inactive,,
c1ccc2c(c1)Nc1ccccc1S2,inactive,,,,,inactive,10 µM (active),4.47 µM (active),,,10 µM (active),,inactive,inactive,,,,,,
O=c1[nH]c2ccccc2n1CCCN1CCC(n2c(=O)[nH]c3cc(Cl)ccc32)CC1,inactive,,,,7.94 µM (active),,,,,,11.2 µM (active),inactive,,inactive,,,11.2 µM (active),,8.49 µM (active),
